Source: PubChem
HP1b chromo inh = HP1-beta chromodomain-methylated histone interaction inhibition. hit rate 0.56% among 390,000. Potency, µM (top dose mostly 114 µM), for the others: at the top dose activity change, negative = inhibition, most hits filed as inhibitors. P83916. AlphaScreen HP1-beta / biotin-H3K9me3 peptide binding; note: nearly all actives have a fitted effect of over 70% in size
Target sequence (P83916 whole entry, looked up): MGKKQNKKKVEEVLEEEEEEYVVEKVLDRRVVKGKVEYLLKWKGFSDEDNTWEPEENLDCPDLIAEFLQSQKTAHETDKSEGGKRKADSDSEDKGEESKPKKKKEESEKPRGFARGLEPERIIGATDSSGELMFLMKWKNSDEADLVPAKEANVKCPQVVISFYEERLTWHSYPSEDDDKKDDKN
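AlphaScreen: HP1-beta (50 nM) preformed 30 min with biotin-H3(1-18)K9me3 peptide (50 nM) in PBS pH 7.4, 0.01% Tween-20. Compound added for 30 min at RT, then streptavidin donor/nickel chelate acceptor beads (10 ug/mL) for 30 min.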
G9a block = inhibitors of human histone lysine methyltransferase G9a | Q96KQ7 | G9a H3K9 monomethylation, AlphaScreen, 2 h | Potency, µM (top dose mostly 102 µM), for the others: at the top dose activity, negative = inhibition, usual class: inhibitors | hit rate 8.8% among 350,000 | AID 504332; note: % is set by controls: 0 for no effect and ±100 for the full control effect; nearly all actives have a fitted effect of over 75% in size
Target sequence (Q96KQ7 913-1193 limits assumed): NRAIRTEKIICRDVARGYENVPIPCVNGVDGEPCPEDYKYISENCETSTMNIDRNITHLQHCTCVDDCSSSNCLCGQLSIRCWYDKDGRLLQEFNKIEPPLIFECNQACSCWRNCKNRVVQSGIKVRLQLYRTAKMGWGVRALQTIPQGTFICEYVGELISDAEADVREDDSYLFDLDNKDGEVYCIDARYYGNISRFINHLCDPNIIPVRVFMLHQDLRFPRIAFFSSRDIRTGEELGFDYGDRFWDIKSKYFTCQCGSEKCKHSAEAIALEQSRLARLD
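Readings reflect AlphaScreen signal from monomethyl-H3K9 antibody detection. HMT at 20 nM; substrate b-H3K9 500 nM; cofactor SAM 20 uM; 2 h RT reaction; compounds tested as titrations in qHTS with 15 min preincubation.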
JMJD2A Tudor = JMJD2A Tudor domain (human) inhibition; AID 504339; Potency, µM (titrated, usually from 114 µM), for inactives: top-dose activity change, negative = inhibition, usual class: inhibitors; AlphaScreen JMJD2A-Tudor / H3K4me3 peptide binding; O75164; hit rate 4.4% among 390,000; note: % is set by controls: 0 for no effect and ±100 for the full control effect; nearly all actives have a fitted effect of over 50% in size
BAZ2B block = blocks human BAZ2B; Q9UIF8; AlphaScreen BAZ2B-H3K14Ac peptide displacement; Potency, µM (doses to about 114 µM), without a hit: top-dose activity change, negative = inhibition, actives largely listed as inhibitors; hit rate 4.4% among 360,000; AID 504333; note: % is set by controls: 0 for no effect and ±100 for the full control effect; nearly all actives have a fitted effect of over 60% in size
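AlphaScreen displacement: compounds (up to 110uM) incubated 30 min at room temperature with a preformed 50 nM BAZ2B/50 nM biotinylated H3K14Ac peptide complex in PBS pH 7.4 with Tween-20. Donor and acceptor beads at 10 ug/mL final added, 20 min light-protected before reading.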
Sfp PPTase inh = blocks B. subtilis Sfp PPTase activity; Potency, µM, for inactives: largest response in the series, negative = inhibition, actives largely listed as inhibitors; hit rate 3.5% among 310,000; AID 1490; Q9F4F7; Biochemical Sfp PPTase activity, qHTS;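 note: the enzyme is Sfp with the accession as filed and its product quenches rhodamine fluorescence; 0% = enzyme reaction without inhibitor and -100% = no enzyme wells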
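Compounds were incubated with enzyme (final 15 nM) for 15 min at room temperature before substrate addition started the reaction. Fluorescence at 525 nm excitation, 598 nm emission was recorded immediately and after 30 minutes.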
Numbers without * were called inactive; ! = not confirmed by another sample; [ ] = dose if it differs, or a comment. The list is not random: actives were taken first. Their share in the collection is about 12%. Calls come from the whole dose curve; as a rule, active = well fitted curve in the direction sought with a large enough effect; inconclusive = small, poorly fitted or top-dose-only effect, or another doubt; inactive = no such curve, though single readings can be large; an effect the other way counts as inactive or inconclusive. Potency is the fitted concentration of half-maximal effect.

Results for Nc1nonc1-c1nc2ccccc2n1CC(=O)N/N=C/c1ccc(-c2ccccc2C(=O)O)o1 ?
HP1b chromo inh: 8%; G9a block: 45µM*; JMJD2A Tudor: -8%[11.4 µM]; BAZ2B block: 50µM*; Sfp PPTase inh: inconclusive

What do the screens show for `Cc1nccn1CC(=O)N/N=C/c1ccccc1O`?
HP1b chromo inh: 29%; JMJD2A Tudor: 56µM*; BAZ2B block: 45µM*; Sfp PPTase inh: 20%

Results for O=C(NCCCN1CCOCC1)c1cccc(S(=O)(=O)Nc2ccccc2Cl)c1 ?
HP1b chromo inh: 21%; JMJD2A Tudor: -1%; BAZ2B block: -2%; Sfp PPTase inh: -2%

How did COC(=O)c1cc(NC(=O)Cn2nc(-c3ccc(C)c(C)c3)ccc2=O)cc(C(=O)OC)c1 do in these assays?
HP1b chromo inh: inconclusive; G9a block: 4%[59 µM]; JMJD2A Tudor: -8%; BAZ2B block: -7%

Results for CCN1C(C(=O)c2ccccc2)=C(OC(=O)c2ccc(OC)cc2)c2ccccc2S1(=O)=O ?
HP1b chromo inh: 22%; G9a block: -35%[59 µM]; JMJD2A Tudor: -27%; BAZ2B block: -30%

Results for Cn1c(=O)c2c(-c3ccc(Cl)cc3)n(Cc3ccc(Cl)cc3)cc2n(C)c1=O ?
HP1b chromo inh: 6%; G9a block: -37%[59 µM]; JMJD2A Tudor: -13%; BAZ2B block: -32%

What do the screens show for `COc1ccc(NC2CCCN(C(=O)CCCn3cncn3)C2)cc1` (stereo not given)?
BAZ2B block: -13%; Sfp PPTase inh: 0%

Results for CC1(OC(=O)C2CCCC2)C(=O)C=C2C=C(c3ccsc3)N(c3ccc(CO)cc3)C=C2C1=O (stereo not given) ?
Sfp PPTase inh: 6%

Results for COc1ccc(C2C(C#N)=C(N)Oc3cc4c(cc32)OCO4)cc1 (stereo not given) ?
HP1b chromo inh: -7%; G9a block: inconclusive; JMJD2A Tudor: inconclusive; BAZ2B block: -32%; Sfp PPTase inh: 2%

How did O=C(NN=C(Cc1ccccc1)Cc1ccccc1)c1ccccc1F do in these assays?
HP1b chromo inh: 50%; G9a block: 31%; JMJD2A Tudor: 4%; BAZ2B block: -3%; Sfp PPTase inh: 19%

What do the screens show for `Cc1ccc(N(CC(=O)NC2CCCCC2)C(=O)CCC(=O)Nc2nccs2)cc1`?
HP1b chromo inh: 27%; G9a block: 18%; JMJD2A Tudor: -17%; BAZ2B block: 1%; Sfp PPTase inh: 9%

What do the screens show for `COc1ccnc(CSC(N)=Nc2ccccc2OC)c1`?
HP1b chromo inh: 7%; G9a block: 8.9µM*; JMJD2A Tudor: 45µM*; BAZ2B block: inconclusive; Sfp PPTase inh: 32µM*

How did COc1ccc(OC)c(CNc2ccc3c(c2)CCC3)c1 do in these assays?
HP1b chromo inh: inconclusive; G9a block: 32µM*; JMJD2A Tudor: inconclusive; BAZ2B block: inconclusive; Sfp PPTase inh: -2%

What do the screens show for `C[N+]1(CC2COC3(CCCCC3)O2)CCCC1` (stereo not given)?
HP1b chromo inh: -3%; G9a block: 14µM*; JMJD2A Tudor: inconclusive; BAZ2B block: 1%; Sfp PPTase inh: -9%

How did Cc1ccccc1Nc1nc(-c2sc(NC(=O)c3ccc([N+](=O)[O-])cc3)nc2C)cs1 do in these assays?
G9a block: 25µM*; BAZ2B block: 45µM*; Sfp PPTase inh: -10%

What do the screens show for `O=C1C=CC(=O)C(CNc2ccc(C(=O)OCc3ccccc3)cc2)=C1`?
HP1b chromo inh: 40µM*; JMJD2A Tudor: 40µM*

How did CC1=CC(C)(C)n2c(O)c(N=N)c3c(C)c(C)cc1c32 do in these assays?
HP1b chromo inh: inconclusive; G9a block: -10%[12.7 µM]; JMJD2A Tudor: inconclusive; BAZ2B block: 35µM*; Sfp PPTase inh: -3%

How did CC(=O)NC1=NN(C(C)=O)C(C)(c2ccc3ccccc3c2)S1 (stereo not given) do in these assays?
HP1b chromo inh: 27%; G9a block: 1%[59 µM]; JMJD2A Tudor: -3%; BAZ2B block: -39%; Sfp PPTase inh: 4%

Results for COc1cc([N+](=O)[O-])cc(/C=N/N(CCC#N)C(C)=O)c1O ?
HP1b chromo inh: 11%; G9a block: 45µM*; JMJD2A Tudor: -7%; BAZ2B block: inconclusive; Sfp PPTase inh: 13%

What do the screens show for `O=C1N[C@@H]2[C@H](CCCCC(=O)Oc3ccc([N+](=O)[O-])cc3)SC[C@H]2N1`?
Sfp PPTase inh: -5%

How did O=C(O)Cc1ccc(C(=O)c2ccc(F)cc2)s1 do in these assays?
HP1b chromo inh: 45%; G9a block: inconclusive; JMJD2A Tudor: 0%; BAZ2B block: 6%; Sfp PPTase inh: 9%

How did COc1ccc2ncc3c(-c4ccccc4)nn(-c4ccc(C)c(C)c4)c3c2c1 do in these assays?
HP1b chromo inh: 14%; G9a block: -19%[59 µM]; JMJD2A Tudor: inconclusive

Results for CC1(C)Cc2c(sc(NC(=O)C(=O)N3CCCC3)c2C(N)=O)CO1 ?
HP1b chromo inh: 25%; G9a block: 50µM*; JMJD2A Tudor: -34%; BAZ2B block: -34%; Sfp PPTase inh: -29%

What do the screens show for `Cc1cc2nc(NCCCO)n(CC(=O)c3cc(C(C)(C)C)c(O)c(C(C)(C)C)c3)c2cc1C`?
HP1b chromo inh: inconclusive; G9a block: -10%[2.33 µM]; JMJD2A Tudor: inconclusive; BAZ2B block: inconclusive

How did CC1=C(C(N)=O)C(c2ccccc2[N+](=O)[O-])n2ncnc2N1 (stereo not given) do in these assays?
HP1b chromo inh: inconclusive; G9a block: 28µM*; JMJD2A Tudor: 40µM*; BAZ2B block: -1%; Sfp PPTase inh: 40µM*

What do the screens show for `O=C(c1sc2cc([N+](=O)[O-])ccc2c1Cl)N1CCCCC1`?
HP1b chromo inh: inconclusive; G9a block: inconclusive; JMJD2A Tudor: inconclusive; BAZ2B block: inconclusive; Sfp PPTase inh: -4%

How did Cc1ccc(C)c(Nc2ccc3nonc3c2[N+](=O)[O-])c1 do in these assays?
HP1b chromo inh: inconclusive; G9a block: inconclusive; JMJD2A Tudor: -36%; BAZ2B block: inconclusive; Sfp PPTase inh: -1%

How did Nc1c(SCCC(=O)O)ccc2c1C(=O)c1ccccc1C2=O do in these assays?
HP1b chromo inh: inconclusive; G9a block: 35µM*; JMJD2A Tudor: inconclusive; BAZ2B block: 40µM*; Sfp PPTase inh: -2%

Results for CCn1c(O)c(/C=N/N=C/c2ccccc2)c2ccc(C3=NNC(=O)CC3)cc21 ?
HP1b chromo inh: 24%; G9a block: 12%; JMJD2A Tudor: -10%; BAZ2B block: 6%; Sfp PPTase inh: inconclusive

What do the screens show for `C#CCOCCOCCOCCNc1nc(N2CCN(C(=O)[C@H](Cc3ccc(O)cc3)n3cc([C@@H](N)CC(C)C)nn3)CC2)nc(N2CCN(C(=O)[C@H](Cc3ccc(O)cc3)n3cc([C@@H](N)CC(C)C)nn3)CC2)n1`?
G9a block: -102%[59 µM]; BAZ2B block: 50µM*; Sfp PPTase inh: -17%

How did O=C(c1ccccn1)c1ccc2ccccc2n1 do in these assays?
HP1b chromo inh: 17%; G9a block: inconclusive; JMJD2A Tudor: -7%; BAZ2B block: 1%; Sfp PPTase inh: 2%

How did CCN(CC)CCC(=O)N1C/C(=C/c2ccccc2)C(=O)/C(=C\c2ccccc2)C1 do in these assays?
HP1b chromo inh: 20%; JMJD2A Tudor: -24%

What do the screens show for `CCc1ccccc1OCC(=O)Nc1ccc(N2CCCC2)cc1C`?
HP1b chromo inh: 7%; G9a block: 3.2µM*; JMJD2A Tudor: inconclusive; BAZ2B block: inconclusive
